TDP-43 yeast inh: inhibitors of TDP-43 toxicity in yeast; TDP-43 expressing yeast growth rescue, BacTiter-Glo, 24 h; Potency, µM (series often up to 46.1 µM), inactives show at the top dose growth rescue (activation), most hits filed as activators; 410,000 compounds, 1.8% hits; also: potency is read from the fitted curve at half-maximal effect; % of control where 0% means no effect; nearly all actives have a fitted effect of over 50% in size
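Readout is BacTiter-Glo luminescence of cell growth, so inhibitors register as activators. TDP-43-expressing yeast at OD600=0.02 in galactose medium, after raffinose pregrowth to mid-log, were incubated with compound for 24 hr at 30 deg C.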
aSyn yeast inh: rescues yeast growth from alpha-synuclein toxicity. Yeast expressing alpha-synuclein, growth rescue, BacTiter-Glo, 24 h. Potency, µM (series often up to 46.1 µM), inactives show at the top dose growth rescue (activation), actives largely listed as activators. 370,000 compounds, 0.14% hits. AID 652106; also: potency is read from the fitted curve at half-maximal effect; % of control where 0% means no effect; nearly all actives have a fitted effect of over 65% in size
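Readout is rescue of growth in alpha-synuclein-expressing yeast, so inhibitors of toxicity appear as activators. Growth after 24 hr at 30 deg C in galactose medium is quantified by luminescence.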
CCT modulator: changes cytosolic chaperonin activity | activity change, % (test concentration not listed), hits read low | purified chaperonin ATPase assay, HTRF ADP detection, 30 min | 360,000 compounds, 0.3% hits; in the data active = activity change below about -30%; also: % is scaled to controls: 0 for no effect and ±100 for the full control effect
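First, chaperonin was dispensed at 40 nM or 20 nM final depending on batch activity. Next, compounds were pinned at 76 uM and ATP added at 10 uM. After 30 min at 37 °C, ADP detection reagents ran 30 min at ambient temperature.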
Abeta yeast res: A-beta toxicity reversal in yeast | yeast expressing A-beta42, growth rescue, OD600, 48 h; response scale: 0% DMSO, 100% iron-clioquinol control | Potency, µM (series often up to 46.1 µM), actives largely listed as activators | 410,000 compounds, 0.063% hits; also: potency is read from the fitted curve at half-maximal effect; nearly all actives have a fitted effect of over 55% in size
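Growth rescue measured by 600 nm absorbance after 48 h yeast culture at 30 C with compound. Values normalized between DMSO and an equimolar ferric chloride plus clioquinol control.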
Mm-Cpn inhibitor: M. maripaludis TRiC chaperonin inhibition; purified Mm-Cpn ATPase, ADP Transcreener TR-FRET; Potency, µM (doses to about 76.9 µM), without a hit: top-dose activity, negative = inhibition, hits mostly inhibitors; 330,000 compounds, 0.031% hits; AID 504842; also: potency is read from the fitted curve at half-maximal effect; % is scaled to controls: 0 for no effect and ±100 for the full control effect; nearly all actives have a fitted effect of over 80% in size
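Purified archaeal chaperonin (25 nM final) was preincubated with compound for 10 min at 37°C, then ATP (10 uM final) was added for 30 min at 37°C in Tris pH 7.4/KCl/MgCl2/DTT buffer. ADP was quantified by HTRF Transcreener TR-FRET.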
FUS suppressor: FUS proteinopathy suppression in yeast; S. cerevisiae FUS-expressing, growth rescue, OD600, 24 h; Potency, µM (highest dose often 76.6 µM), usual class: activators; 390,000 compounds, 0.24% hits;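 also: potency is read from the fitted curve at half-maximal effect; plate controls were DMSO vehicle for no effect and reference control for full effect; nearly all actives have a fitted effect of over 55% in size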
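S. cerevisiae expressing FUS from galactose induction served as the toxicity model. Growth after 24hr at 30C, read as absorbance at 600 nm, indicates suppression of toxicity; compounds dosed at several concentrations.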
* marks the source's active call; other numbers are inactive results; i = inactive; u = inconclusive; x = not tested or not shown; [ ] = another dose, or the depositor's remark. Sampled rows, rich in hits. Any-hit rate of the full collection: about 2.3%. Unless noted, calls follow the shape of the dose curve; as a rule, active = well fitted curve in the direction sought with a large enough effect; inconclusive = small, poorly fitted or top-dose-only effect, or another doubt; inactive = no such curve, though single readings can be large; an effect the other way counts as inactive or inconclusive.

SMILES	TDP-43 yeast inh	aSyn yeast inh	CCT modulator	Abeta yeast res	Mm-Cpn inhibitor	FUS suppressor
CCn1c(C(=O)NC2CCC(C)CC2)cc2sccc21 (configuration not stated)	-14%	-36%	-80*	i	0%	i
COc1ccc(NS(=O)(=O)c2cc(C)ccc2OC)cc1OC	-17%	-14%	2	i	0%	i
CCOc1ccc(C(=O)OCc2nnc(-c3cccs3)o2)cc1OC	u	2%	-72*	i	-2%	i
O=C(c1ccc2ncsc2c1)N1CCN(c2ccccc2Cl)CC1	10µM*	-1%	-1	i	-5%	i
Cc1ccccc1NC(=O)CN1C(=O)CCSc2ccccc21	x	x	x	x	x	i
C=CCCC(=O)N1CCC(CCC(=O)NC2CC2)CC1	-4%	-5%	1	i	3%	i
Cc1cccc(Cn2c(=O)oc3ccc(C)cc32)c1	20µM*	4%	0	i	0%	i
CN(C)c1ccc(/C=C2/CCc3ccccc32)cc1	x	0%	x	x	x	x
C=CCN1[C@@H](CC(C)C)COc2cc(N3CCSCC3)ccc2S1(=O)=O	x	x	x	x	x	i
Cc1ccc(C)c(S(=O)(=O)N2C(=S)NC(=O)C2CC(C)C)c1 (configuration not stated)	25µM*	u	-1	i	0%	i
COc1ccc(NC(=O)/C(N=Nc2ccc(Cl)c(S(=O)(=O)Nc3ccc(Cl)cc3)c2)=C(\C)O)cc1	4%	5%	-48*	i	-7%	i
O=c1c2ccccc2n(Cc2ccccc2)n1[C@@H](Cc1ccccc1)Cn1cc(C2CCCC2)nn1	x	x	x	x	x	i
CCOC(=O)C1CCN(c2nc(-c3ccc(Br)cc3)cs2)CC1	x	x	x	x	1%	x
O=C(O)c1ccc(Oc2nc3ccccc3s2)cc1	13µM*	u	-1	i	x	x
CCCCCCCCN1C(=O)[C@H](CC(=O)N2CCN(C(=O)c3ccco3)CC2)C[C@@]2(C(=O)OC)CCCCC=C12	14µM*	11%	2	i	x	u
CCc1c(C)sc(NC(=S)Nc2cccnc2)c1C(=O)OC	25µM*	-3%	-3	i	-2%	i
CC1CCN(C(=O)Nc2ccc3nc(-c4ccco4)c(-c4ccco4)nc3c2)CC1	x	-7%	x	x	x	x
O=C(NCC1CCOCC1)c1cccc2c(-c3cccnc3)coc12	24%	1%	0	i	x	i
Cc1c(NS(=O)(=O)c2ccc3c(c2)OCCO3)cccc1-c1nc2cccnc2s1	35µM*	u	0	i	u	i
C/C(=N/NC(=O)CCC(=O)Nc1ccc(Br)cc1)c1ccc(Br)cc1	10%	6%	-4	i	-1%	i
CCOC(=O)Cc1csc(NC(=O)COc2ccccc2OCC)n1	11µM*	x	-1	i	0%	i
CCOc1ccc2nc(N(Cc3cccnc3)C(=O)c3cccs3)sc2c1	14µM*	x	x	i	x	i
COc1cnc(-c2ccccn2)nc1Sc1ccccc1Cl	u	3%	0	11µM*	-1%	i
COc1cc([N+](=O)[O-])cc(/C=N/NC(=O)C(C)Nc2cccc(C)c2)c1O (configuration not stated)	28%	9%	-3	i	1%	x
CCc1ccc(Nc2nc(-c3cc4cccc(OC)c4oc3=O)c(CC)s2)cc1	-9%	x	x	i	x	u
SMILES	TDP-43 yeast inh	aSyn yeast inh	CCT modulator	Abeta yeast res	Mm-Cpn inhibitor	FUS suppressor
COc1ccc(OC)c(-c2nc(C(=O)NCC3CCCO3)cc3c2[nH]c2ccccc23)c1 (configuration not stated)	u	-10%	0	i	-23%	i
COc1ccc(N2CCN(C(=O)c3ccc(COc4ccc([N+](=O)[O-])cc4)o3)CC2)cc1	11µM*	4%	-3	i	-1%	x
COc1cc(NC(=O)C(c2ccccc2)c2ccccc2)c(C(=O)O)cc1OC	22µM*	1%	-1	i	0%	i
Cc1cccc(N2CCN(S(=O)(=O)c3cc(C(=O)Nc4ccc(Oc5ccccc5)cc4)ccc3F)CC2)c1C	1%	x	x	i	x	i
C/C(=N\NC(=O)c1ccc(Cl)c(Cl)c1)c1ccccn1	7.1µM*	4µM*	0	i	1%	i
NS(=O)(=O)c1ccc(CCNC(=O)C2CCN(S(=O)(=O)c3cnc[nH]3)CC2)cc1	-18%	-14%	0	i	1%	25µM*
CCOC(=O)c1nnc(-c2cccs2)nc1NC(C)C	13µM*	5%	-2	i	0%	i
Cc1ccccc1Nc1c(-c2ccncc2)nc2ccc(Br)cn12	-3%	18%	-1	i	-1%	x
CCCCn1nnnc1C(c1ccccc1)N1CCN(c2ccc(OC)cc2)CC1 (configuration not stated)	u	1%	2	i	x	i
CCCC(=O)Nc1nc(C)c(-c2csc(Nc3ccc(Cl)cc3)n2)s1	14µM*	-2%	-1	i	-11%	u
COc1ccc(OCCn2c(CCNC(=O)C3CCCCC3)nc3ccccc32)cc1	x	5%	x	x	x	x
CCn1cc(Br)c(C(=O)Nc2ccc(F)c(Cl)c2)n1	11µM*	0%	-2	i	1%	i
Cc1ccc2occ(CC(=O)Nc3ccc(Cl)c(C(F)(F)F)c3)c2c1	27%	x	x	i	x	i
OC(c1ccccc1)c1nc(-c2ccc3c(c2)OCO3)cs1 (configuration not stated)	20µM*	11µM*	1	i	x	i
C=CCOc1ccc2c(OC)c3ccoc3nc2c1OC	11µM*	-3%	0	i	-3%	i
O=C(Nc1nc(-c2ccccc2)ns1)c1cccs1	-1%	-19%	-2	i	0%	i
CSC1=NCCN1C(=O)Cc1ccc(-c2ccccc2)cc1	u	u	2	i	1%	u
Nc1nonc1-c1noc(-c2ccccc2Br)n1	13µM*	1%	-1	i	-1%	i
CC(C)c1ccc(NC(=O)N2CCc3nc(NCc4cccc(Oc5ccccc5)c4)ncc3C2)cc1	10%	2%	-1	i	x	u
Cc1ccccc1NC(=O)c1c(-c2ccccc2)noc1C	23%	-6%	-2	i	1%	i
CCC(C)N(C(=O)CNc1nnnn1-c1ccccc1)C(C)CC (configuration not stated)	x	x	x	x	x	i

High-throughput results as filed in PubChem.
